Results published in PubChem BioAssay AID1210 (NMMLSC, 2008).
Calls of active or inactive are those of the source.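 Rule for the calls: active = blocks over 70% of labeled estradiol binding at 10 µM, or over a set limit at 100 nM; inactive = the rest.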

Target: Estrogen receptor beta (Homo sapiens) (UniProt Q92731)
Test: displacement of fluorescent estrogen from ERbeta – cell-based, Cos7 ERbeta-GFP, flow cytometry, primary screen (AID 1210);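 note: 0% = DMSO vehicle wells and 100% = complete loss of labeled estradiol signal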
Conditions: fluorescent estrogen binding, stronger effect = higher value
[1] = ligand binding inhibition, at 0.1 µM

Sequence of Estrogen receptor beta (Homo sapiens) (Q92731 whole entry, looked up): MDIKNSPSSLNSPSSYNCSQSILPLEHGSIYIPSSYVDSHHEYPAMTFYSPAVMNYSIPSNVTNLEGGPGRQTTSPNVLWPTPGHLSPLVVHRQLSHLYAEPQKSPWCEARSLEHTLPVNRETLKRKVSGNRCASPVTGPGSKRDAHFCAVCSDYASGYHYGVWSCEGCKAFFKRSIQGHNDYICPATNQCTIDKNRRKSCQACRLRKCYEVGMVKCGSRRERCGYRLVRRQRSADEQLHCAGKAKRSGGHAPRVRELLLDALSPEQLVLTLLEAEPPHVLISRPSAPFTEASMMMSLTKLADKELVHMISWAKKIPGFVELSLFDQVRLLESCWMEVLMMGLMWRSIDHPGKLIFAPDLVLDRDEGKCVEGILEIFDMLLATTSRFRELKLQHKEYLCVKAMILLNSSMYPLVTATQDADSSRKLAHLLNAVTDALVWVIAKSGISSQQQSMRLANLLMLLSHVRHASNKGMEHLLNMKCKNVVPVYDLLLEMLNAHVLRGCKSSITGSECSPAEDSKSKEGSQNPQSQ

Compound	inhibition (at 10 µM)	inhibition [1]
Cc1ccc(Nc2nnc(SCC(=O)NCc3ccco3)s2)cc1	18% (inactive)	18%
CCCCn1c(=O)[nH]c2nc3cc(N)ccc3nc2c1=O	31% (inactive)	16%
Cc1cc(N)ccc1N=Nc1c(C)n(C)n(-c2ccccc2)c1=O	15% (inactive)	31%
O=[N+]([O-])c1ccc(Cl)c2c1C1C=CCC1C(c1ccccn1)N2 (stereo not drawn)	0% (inactive)	19%
CCOC(=O)N1CCN(S(=O)(=O)c2ccc(C(=O)Nc3nc4ccc(F)cc4s3)cc2)CC1	69% (inactive)	39%
O=C(O)C1Nc2c(O)cccc2C2C=CCC12 (stereo not drawn)	0% (inactive)	4%
Cc1ccccc1-n1nc(-c2ccc(N)cc2)cc1N	25% (inactive)	21%
Cc1cc2oc(=O)cc(COC(=O)c3n[nH]c4ccccc34)c2cc1C	68% (inactive)	18%
CC1(N2CCOCC2)CC2(O)C(=[N+]1[O-])CCc1nonc12 (stereo not drawn)	49% (inactive)	62%
Cc1ccsc1/C=C(\C(=O)c1ccc(OC(C)C)cc1)c1nc2ccccc2o1	34% (inactive)	60%
COc1ccc(C2Nc3ccccc3C(=O)N2c2ccccc2)cc1COc1ccccn1 (stereo not drawn)	18% (inactive)	17%
O=c1oc2ccccc2cc1-c1ccc(O)cc1O	42% (inactive)	21%
CC(C)(C)c1nnc2sc(SC/C(O)=C(\C#N)c3nc4ccccc4[nH]3)nn2c1=O	31% (inactive)	15%
C/C(N)=C(/C#N)C(=O)CSc1nnc(-c2ccc(OC(F)F)cc2)o1	37% (inactive)	23%
Cc1ccc2c(c1)c(=O)c1c3n2CCN(C(=O)CCl)C3CC1 (stereo not drawn)	37% (inactive)	33%
COc1ccc(C)cc1-n1nnnc1SCC(=O)NC(=O)NCc1ccco1	61% (inactive)	12%
CN(C)c1ccc(N=Cc2ccco2)cc1	47% (inactive)	14%
Brc1cc2c(cc1C1Nc3ccccc3C3C=CCC31)OCO2 (stereo not drawn)	20% (inactive)	25%
O=C(CSc1nnc(SCC(=O)c2ccco2)s1)c1ccco1	56% (inactive)	33%
CCCCCc1nnc(NC(=O)Cc2cccs2)s1	18% (inactive)	5%

Compound	inhibition (at 10 µM)	inhibition [1]
COc1ccc(C2CC(=O)Nc3ccccc3S2(=O)=O)cc1OC (stereo not drawn)	5% (inactive)	20%
Oc1ccc(-c2nc3ccc4ccccc4c3c3c2CCC3)cc1O	71% (active)	47%
COc1cc(CCC(=O)OCC(=O)Nc2ncc(Cl)cc2Cl)cc(OC)c1OC	52% (inactive)	8%
COc1ccc(Cl)cc1NC(=O)c1ocnc1C	50% (inactive)	3%
Nc1ccc(-c2nc3c(Cl)c(N)ccc3[nH]2)cc1	66% (inactive)	32%
O=C(c1cc2ncc(Br)cn2n1)N1CCOCC1	68% (inactive)	41%
COc1ccc(NC(=O)C(c2ccccc2)N(C)C(=O)c2ccc(=O)[nH]c2)cc1 (stereo not drawn)	17% (inactive)	56%
CCc1ccc2c(c1)[C@H]1OCC[C@H]1[C@@H](c1cccs1)N2	0% (inactive)	65%
COc1ccc(N2C(=O)c3ccccc3NC2c2ccc(OC)c(COc3ccccn3)c2)cc1 (stereo not drawn)	40% (inactive)	9%
O=C(NNC(=O)c1ccc(SCC2CCCO2)c([N+](=O)[O-])c1)c1ccc(Cl)c([N+](=O)[O-])c1 (stereo not drawn)	0% (inactive)	4%
Cc1noc(C)c1COC(=O)c1cc2c3ccccc3n(C)c2s1	59% (inactive)	4%
Cc1[nH]c2ccc(-c3nnc(SCC(=O)c4ccccc4F)o3)cc2c1C	18% (inactive)	28%
Cc1ccc(OCCN2CCN(CC(O)Cn3c4ccccc4c4ccccc43)CC2)cc1 (stereo not drawn)	62% (inactive)	31%
Cc1c(Cl)cccc1NS(=O)(=O)c1ccc2c(c1)C1C=CCC1C(c1ccc(C(=O)O)cc1)N2 (stereo not drawn)	2% (inactive)	12%
COc1cccc(-n2nnnc2SCC(=O)Nc2ccc(C(C)=O)cc2)c1	61% (inactive)	51%
Cc1cc(NC(=O)CSc2cn(CCNC(=O)c3ccc(Cl)cc3)c3ccccc23)no1	11% (inactive)	31%
Cc1ccc(S(=O)(=O)NCCn2c(C)cc3ccccc32)cc1	23% (inactive)	18%
Clc1ccc2c(c1)[C@H]1OCC[C@H]1[C@@H](c1ccco1)N2	0% (inactive)	4%
CCCCNS(=O)(=O)c1ccc(NC(=O)C(Sc2ccccc2)c2ccccc2)cc1 (stereo not drawn)	41% (inactive)	14%
